“And” between values parts separate entries of the source, which are not always exact repeats. Equal entries are not always repeated. Inconclusive results are not listed. More than one record can exist for a structure, and the calls need not agree. The source made the active and inactive calls. Rule for the calls, unless noted: active = hit-call score of the fitted dose curve at least 0.9, where 1 is the maximum; inactive = score below 0.9.
molecular target: human Retinoid X Receptor beta (RXRb), RXRB (gene 6257) (UniProt P28702); experiment: ATG_RXRb_TRANS: Attagene TRANS-FACTORIAL HepG2 Assay for human Retinoid X Receptor beta (RXRb) (AID 2283013; active = hit-call score of the fitted dose curve at least 0.9, where 1 is the maximum); conditions: not given
In short: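 Multiplexed TRANS reporter assay in HepG2; 24 h dosing; reporter mRNA by RT-PCR/CE fluorescence; gain-of-signal relative to DMSO.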

E-selectin (Homo sapiens), sequence (P16581 whole entry, looked up): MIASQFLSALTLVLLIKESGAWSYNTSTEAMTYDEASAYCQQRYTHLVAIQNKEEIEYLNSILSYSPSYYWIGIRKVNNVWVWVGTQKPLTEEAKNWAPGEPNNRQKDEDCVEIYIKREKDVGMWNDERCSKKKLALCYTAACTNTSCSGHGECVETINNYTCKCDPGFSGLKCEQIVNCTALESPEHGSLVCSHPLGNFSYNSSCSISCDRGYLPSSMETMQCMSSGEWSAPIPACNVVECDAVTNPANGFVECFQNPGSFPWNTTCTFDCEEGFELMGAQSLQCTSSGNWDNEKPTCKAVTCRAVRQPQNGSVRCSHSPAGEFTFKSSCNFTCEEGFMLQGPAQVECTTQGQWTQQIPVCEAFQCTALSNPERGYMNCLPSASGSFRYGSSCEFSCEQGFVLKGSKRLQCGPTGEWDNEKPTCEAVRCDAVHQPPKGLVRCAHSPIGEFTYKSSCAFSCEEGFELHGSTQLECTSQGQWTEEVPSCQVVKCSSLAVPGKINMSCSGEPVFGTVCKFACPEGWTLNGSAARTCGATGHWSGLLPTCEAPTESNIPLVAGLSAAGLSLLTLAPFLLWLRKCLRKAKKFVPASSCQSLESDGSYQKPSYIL
human Retinoid X Receptor beta (RXRb), RXRB (gene 6257), sequence (P28702 whole entry, looked up): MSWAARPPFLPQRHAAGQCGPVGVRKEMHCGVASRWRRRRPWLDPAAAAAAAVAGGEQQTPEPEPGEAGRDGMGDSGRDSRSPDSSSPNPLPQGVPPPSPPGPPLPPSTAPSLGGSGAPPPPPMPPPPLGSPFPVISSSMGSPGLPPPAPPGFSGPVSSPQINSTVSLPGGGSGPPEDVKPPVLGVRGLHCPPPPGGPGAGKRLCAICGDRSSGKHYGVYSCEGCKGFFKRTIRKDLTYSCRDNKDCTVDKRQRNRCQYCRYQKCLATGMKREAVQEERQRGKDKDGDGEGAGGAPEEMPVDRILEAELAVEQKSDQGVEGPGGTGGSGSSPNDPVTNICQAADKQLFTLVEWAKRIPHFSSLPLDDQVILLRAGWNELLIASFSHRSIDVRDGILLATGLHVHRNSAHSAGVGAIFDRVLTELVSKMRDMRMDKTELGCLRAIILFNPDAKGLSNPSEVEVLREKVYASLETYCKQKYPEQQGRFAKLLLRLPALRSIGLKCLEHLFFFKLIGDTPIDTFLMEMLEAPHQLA

Compound | outcome | AC50
O=S(=O)(O)CC(O)CCl (stereo not given) | inactive | –
Nc1ccc(N)c(Cl)c1 | inactive | –
CCCCCCCCCCCCCCCC[n+]1ccccc1 | inactive | –
CCc1c(C(=O)O)c(=O)cnn1-c1ccc(Cl)cc1 | inactive | –
CCCCC/C=C\CCC=O | inactive | –
O=c1c2ccccc2nnn1CCl | inactive | –
O=P(O)(O)Oc1ccccc1 | inactive | –
CCCC(C)CCC(C)=O (stereo not given) | inactive | –
NCCCN1CCN(CCCN)CC1 | inactive | –
Cn1c(=O)[nH]c2ncn(C)c2c1=O | inactive | –
C=C(C)[C@@H]1CCC2=CCC[C@@H](C)[C@]2(C)C1 | – | 47.6 µM (active)
Cc1cc(C)c(C)cc1C | inactive | –
O=C(O)c1cc2ccccc2nc1C(=O)O | inactive | –
FC(F)=C(F)OC(F)(F)C(F)(F)C(F)(F)F | inactive | –

molecular target: human Thyroid Receptor alpha (THRa1), THRA (gene 7067) (UniProt P10827); experiment: ATG_THRa1_TRANS: Attagene TRANS-FACTORIAL HepG2 Assay for human Thyroid Receptor alpha (THRa1) (AID 2283014; active = hit-call score of the fitted dose curve at least 0.9, where 1 is the maximum); conditions: not given
In short: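 Reporter transcript induction, read by capillary electrophoresis of 6-FAM-labelled RT-PCR products, reflects activity of a transfected THRa1-Gal4 fusion in HepG2 liver cells. Cells were dosed for 24 h; activity was fitted in the positive direction against DMSO.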

human Thyroid Receptor alpha (THRa1), THRA (gene 7067), sequence (P10827 whole entry, looked up, the tested form may be a part): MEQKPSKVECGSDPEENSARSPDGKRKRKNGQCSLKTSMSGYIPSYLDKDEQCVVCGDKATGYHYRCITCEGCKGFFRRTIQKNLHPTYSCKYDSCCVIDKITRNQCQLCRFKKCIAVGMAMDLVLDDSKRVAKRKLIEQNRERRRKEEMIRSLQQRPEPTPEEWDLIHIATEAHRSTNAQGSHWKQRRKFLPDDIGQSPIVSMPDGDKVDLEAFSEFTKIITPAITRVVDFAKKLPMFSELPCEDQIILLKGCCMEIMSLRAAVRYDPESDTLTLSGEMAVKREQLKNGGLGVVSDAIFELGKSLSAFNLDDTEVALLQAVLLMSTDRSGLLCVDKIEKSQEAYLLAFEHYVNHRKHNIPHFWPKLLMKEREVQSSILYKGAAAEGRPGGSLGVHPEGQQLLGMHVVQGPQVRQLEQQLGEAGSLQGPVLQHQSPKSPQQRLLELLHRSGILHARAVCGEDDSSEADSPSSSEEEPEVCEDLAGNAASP

Compound | outcome | AC50
OC1OCCOC1O (stereo not given) | inactive | –
S=C(NC1CCCCC1)NC1CCCCC1 | inactive | –
Cn1c([N+](=O)[O-])cnc1COC(N)=O | inactive | –
N=c1ccn2c(n1)O[C@H]1[C@H](O)[C@@H](CO)O[C@H]12 | inactive | –
c1cc(N(CC2CO2)CC2CO2)ccc1OCC1CO1 (stereo not given) | inactive | –
COC(=O)C1=C(C)NC(C)=C(C(=O)OCC(C)C)C1c1ccccc1[N+](=O)[O-] (stereo not given) | inactive | –
CCCCCCCC[N+](C)(CCCCCCCC)CCCCCCCC | inactive | –
O=P(O)(O)Oc1ccccc1 | – | 8.7 µM (active)
CC(=O)OCCC1CCCCC1 | inactive | –
CCCC(C)CCC(C)=O (stereo not given) | inactive | –
CC(C)C(=O)C(C)C | inactive | –
NCCCN1CCN(CCCN)CC1 | inactive | –
C=CC=CC=CCCCCC | inactive | –
C=C[Si](OC(C)=O)(OC(C)=O)OC(C)=O | inactive | –
CCCCCCCOC(=O)CCC | inactive | –
COc1ccc(NC(C)=O)cc1N | inactive | –
CO[Si](OC)(OC)c1ccccc1 | inactive | –
OCCc1ccncc1 | inactive | –
O=c1cc[nH]c(=S)[nH]1 | inactive | –
Nc1nc2ccccc2[nH]1 | inactive | –
c1cc(C(c2ccc(OCC3CO3)cc2)C(c2ccc(OCC3CO3)cc2)c2ccc(OCC3CO3)cc2)ccc1OCC1CO1 (stereo not given) | inactive | –

read-out: E-selectin (Homo sapiens) (UniProt P16581); experiment: BSK_3C_Eselectin: BioMAP Diversity Plus: 3C Assay for Eselectin Biomarker Activity (AID 2283015); conditions: primary human endothelial cells (HUVEC); actives raise or lower the signal;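 for outcome: cell surface E-selectin protein quantified by ELISA 24 h after dosing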
In short: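 ELISA read-out of E-selectin on endothelial monolayers after 24 h chemical treatment. Human umbilical vein primary cells served as the system, with DMSO defining baseline activity for bidirectional fitting.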

Compound | AC50 | outcome
Nc1ccc(N)c(Cl)c1 | 5.26 µM (active) | inactive
S=C(NC1CCCCC1)NC1CCCCC1 | – | inactive
CCOC(=O)c1ccccc1C(=C1C=C(Br)C(=O)C(Br)=C1)c1cc(Br)c(O)c(Br)c1 | 21 µM (active) and 19.9 µM (active) | –
CC(C)C(=O)C(C)C | – | inactive
C=CC=CC=CCCCCC | – | inactive
C=C[Si](OC(C)=O)(OC(C)=O)OC(C)=O | – | inactive
CCO[Si](C)(OCC)OCC | – | inactive
CO[Si](OC)(OC)c1ccccc1 | – | inactive

read-out: Interleukin-1 alpha (IL1a), IL1A (gene 3552); experiment: BSK_BE3C_IL1a: BioMAP Diversity Plus: BE3C Assay for Interleukin-1 alpha (IL1a) Biomarker Activity (AID 2283016); conditions: primary human bronchial epithelial cells; actives raise or lower the signal
In short: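 Cultures of primary human bronchial epithelial cells receive test chemical. After 24 h, IL-1a is quantified by ELISA, while parallel wells are fixed in TCA and SRB-stained for total protein. Changes in either direction are fitted relative to DMSO.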

Compound | AC50 | outcome
Nc1ccc(N)c(Cl)c1 | 20 µM (active) | inactive
S=C(NC1CCCCC1)NC1CCCCC1 | – | inactive
CCOC(=O)c1ccccc1C(=C1C=C(Br)C(=O)C(Br)=C1)c1cc(Br)c(O)c(Br)c1 | 4.38 µM (active) and 4.46 µM (active) | –
CC(C)C(=O)C(C)C | – | inactive
C=CC=CC=CCCCCC | – | inactive
C=C[Si](OC(C)=O)(OC(C)=O)OC(C)=O | – | inactive
CCO[Si](C)(OCC)OCC | – | inactive
CO[Si](OC)(OC)c1ccccc1 | – | inactive

read-out: Monocyte Chemoattractant Protein-1 (MCP1), CCL2 (gene 6347); experiment: BSK_3C_MCP1: BioMAP Diversity Plus: 3C Assay for Monocyte Chemoattractant Protein-1 (MCP1) Biomarker Activity (AID 2283017); conditions: primary human endothelial cells (HUVEC); actives raise or lower the signal
In short: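 ELISA read-out of MCP-1 from human umbilical vein endothelial cell cultures harvested 24 h post-dosing. Gain or loss of signal was fitted relative to DMSO.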

Compound | AC50 | outcome
Nc1ccc(N)c(Cl)c1 | 32.4 µM (active) and 31.9 µM (active) | –
S=C(NC1CCCCC1)NC1CCCCC1 | – | inactive
CCOC(=O)c1ccccc1C(=C1C=C(Br)C(=O)C(Br)=C1)c1cc(Br)c(O)c(Br)c1 | 21.6 µM (active) and 20.9 µM (active) | –
CC(C)C(=O)C(C)C | – | inactive
C=CC=CC=CCCCCC | – | inactive
C=C[Si](OC(C)=O)(OC(C)=O)OC(C)=O | – | inactive
CCO[Si](C)(OCC)OCC | – | inactive
CO[Si](OC)(OC)c1ccccc1 | – | inactive

read-out: Monocyte Chemoattractant Protein-1 (MCP1), CCL2 (gene 6347); experiment: BSK_4H_MCP1: BioMAP Diversity Plus: 4H Assay for Monocyte Chemoattractant Protein-1 (MCP1) Biomarker Activity (AID 2283018); conditions: primary human endothelial cells (HUVEC); actives raise or lower the signal
In short: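 Readout: MCP-1 ELISA on compound-treated HUVEC, sampled 24 h post-dosing. Baseline and negative control DMSO; bidirectional fit. Overt toxicity checked alongside by sulforhodamine B protein staining at time of biomarker measurement.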

Compound | AC50 | outcome
Nc1ccc(N)c(Cl)c1 | 26.1 µM (active) and 14.6 µM (active) | –
S=C(NC1CCCCC1)NC1CCCCC1 | – | inactive
CCOC(=O)c1ccccc1C(=C1C=C(Br)C(=O)C(Br)=C1)c1cc(Br)c(O)c(Br)c1 | 15.5 µM (active) and 13.5 µM (active) | –
CC(C)C(=O)C(C)C | – | inactive
C=CC=CC=CCCCCC | – | inactive
C=C[Si](OC(C)=O)(OC(C)=O)OC(C)=O | – | inactive
CCO[Si](C)(OCC)OCC | – | inactive
CO[Si](OC)(OC)c1ccccc1 | – | inactive

read-out: Human Leukocyte Antigen - DR isotype (HLADR), HLA-DRA (gene 3122); experiment: BSK_3C_HLADR: BioMAP Diversity Plus: 3C Assay for Human Leukocyte Antigen - DR isotype (HLADR) Biomarker Activity (AID 2283019); conditions: primary human endothelial cells (HUVEC); actives raise or lower the signal;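 for outcome: ELISA of cell-surface HLA-DR on HUVEC 24 h after dosing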
In short: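 ELISA readout of surface HLA-DR on human umbilical vein endothelium, taken 24 h after chemical treatment. Gain- and loss-of-signal were both fitted relative to DMSO.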

Compound | AC50 | outcome
Nc1ccc(N)c(Cl)c1 | 30.2 µM (active) and 31.4 µM (active) | –
S=C(NC1CCCCC1)NC1CCCCC1 | – | inactive
CCOC(=O)c1ccccc1C(=C1C=C(Br)C(=O)C(Br)=C1)c1cc(Br)c(O)c(Br)c1 | 19.5 µM (active) and 16 µM (active) | –
CC(C)C(=O)C(C)C | – | inactive
C=CC=CC=CCCCCC | – | inactive
C=C[Si](OC(C)=O)(OC(C)=O)OC(C)=O | – | inactive
CCO[Si](C)(OCC)OCC | – | inactive
CO[Si](OC)(OC)c1ccccc1 | – | inactive

read-out: Interleukin-8 (IL8), CXCL8 (gene 3576); experiment: BSK_3C_IL8: BioMAP Diversity Plus: 3C Assay for Interleukin-8 (IL8) Biomarker Activity (AID 2283020); conditions: primary human endothelial cells (HUVEC); actives raise or lower the signal
In short: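 Human vascular endothelial cells (umbilical vein) in the 3C system; IL-8 level detected by ELISA at 24 h post-dose, with DMSO as baseline.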

Compound | outcome | AC50
Nc1ccc(N)c(Cl)c1 | inactive | –
S=C(NC1CCCCC1)NC1CCCCC1 | inactive | –
CCOC(=O)c1ccccc1C(=C1C=C(Br)C(=O)C(Br)=C1)c1cc(Br)c(O)c(Br)c1 | – | 20.2 µM (active) and 21.7 µM (active)
CC(C)C(=O)C(C)C | inactive | –
C=CC=CC=CCCCCC | inactive | –
C=C[Si](OC(C)=O)(OC(C)=O)OC(C)=O | inactive | –
CCO[Si](C)(OCC)OCC | inactive | –
CO[Si](OC)(OC)c1ccccc1 | inactive | –

Source: PubChem BioAssay (EPA / NIEHS)
